GC-B act – GC-B (human) receptor activation; P20594; HEK293-GC-B cells, CNP EC30, cGMP TR-FRET; 0% at EC30 CNP, 100% saturating CNP; 0.11% of 370,000 active; activation, % at 10 µM; AID 1920062;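 active means activation at 10 µM reaching about 35% in either raw or pattern-adjusted values, limit read from the data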
Target sequence (P20594 whole entry, looked up): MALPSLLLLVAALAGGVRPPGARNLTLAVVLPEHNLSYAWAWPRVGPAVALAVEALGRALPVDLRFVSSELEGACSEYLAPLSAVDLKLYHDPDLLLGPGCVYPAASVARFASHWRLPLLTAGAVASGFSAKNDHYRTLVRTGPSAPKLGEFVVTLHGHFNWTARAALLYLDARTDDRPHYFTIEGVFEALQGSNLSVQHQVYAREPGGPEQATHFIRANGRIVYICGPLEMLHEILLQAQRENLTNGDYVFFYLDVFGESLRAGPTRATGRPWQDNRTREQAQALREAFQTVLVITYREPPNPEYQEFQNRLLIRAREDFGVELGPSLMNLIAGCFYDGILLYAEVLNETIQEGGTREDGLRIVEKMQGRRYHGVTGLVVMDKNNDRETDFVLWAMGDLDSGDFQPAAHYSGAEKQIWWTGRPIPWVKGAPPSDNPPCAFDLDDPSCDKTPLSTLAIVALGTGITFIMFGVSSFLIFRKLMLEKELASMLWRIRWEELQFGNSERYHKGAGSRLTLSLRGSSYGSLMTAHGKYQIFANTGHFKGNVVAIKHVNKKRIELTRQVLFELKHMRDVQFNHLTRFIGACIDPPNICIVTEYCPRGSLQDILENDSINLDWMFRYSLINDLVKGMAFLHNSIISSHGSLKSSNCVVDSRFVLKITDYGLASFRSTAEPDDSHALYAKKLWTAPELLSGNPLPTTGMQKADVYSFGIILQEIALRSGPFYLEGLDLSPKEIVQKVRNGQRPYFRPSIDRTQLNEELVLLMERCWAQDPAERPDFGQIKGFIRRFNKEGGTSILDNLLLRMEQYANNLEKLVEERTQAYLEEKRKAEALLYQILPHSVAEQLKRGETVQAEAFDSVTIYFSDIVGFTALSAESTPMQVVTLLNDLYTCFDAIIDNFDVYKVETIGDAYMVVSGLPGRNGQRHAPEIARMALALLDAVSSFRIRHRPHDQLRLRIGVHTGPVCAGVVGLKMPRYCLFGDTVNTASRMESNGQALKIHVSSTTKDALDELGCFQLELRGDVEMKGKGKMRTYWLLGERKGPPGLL
NPR1 activator – GC-A (human) enzyme activation; activation, % at 10 µM; HEK293 GC-A cells, cGMP TR-FRET, EC30 ANP; 0% at EC30 ANP, 100% saturating ANP; 0.14% of 370,000 active; in the data active means activation above about 40%
Granule exo inh – blocks lytic granule exocytosis; 0.66% of 360,000 active; AID 651702; inhibition, % at 10 µM; TALL-104 LAMP-1 surface exposure, flow cytometry; cells stimulated with thapsigargin and PMA;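 active means inhibition above about 55%, limit read from the data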
Myeloid diff MLP – myeloid differentiation induction | ER-HoxA9 myeloid progenitors, lysozyme-GFP differentiation, flow cytometry | calls only at 10 µM | 1% of 360,000 active | AID 624256;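 active means normalized GFP-positive differentiation at or above the plate's own cutoff, the solvent-only control mean plus 3 SD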;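 further: cells exposed to compound for four days before flow analysis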
Myeloid diff CP1 – promotes myeloid progenitor differentiation; shares compounds with Myeloid diff MLP; calls only; AID 651706; 2% of 2,300 active; ER-HoxA9 myeloid progenitors, GFP/Mac1 double-positive flow;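 active means share of green or green-and-red cells above 9 and 9% in run 1 or 4 and 3% in run 2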
GFP autofluor – flagged as fluorescent in myeloid differentiation counter-screen; AID 651707; 7.4% of 2,300 active; ER-HoxA9 myeloid progenitors, no estrogen, GFP autofluorescence flow cytometry; vehicle wells 0%, positive control 100%; fluorescence response, % (no concentration beside the values); shares compounds with Myeloid diff MLP;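 active means over 5% cells positive for green fluorescent reporter, or over 2% positive for both it and APC stain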;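 further: range taken on the double positive population between DMSO and positive control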
* hit, by the source's call; i = inactive; ? = inconclusive; nt = no result given; + = active, no number. A selection: hits, their analogues and other compounds. The true share with any hit is near 1.8%.

SMILES | GC-B act | NPR1 activator | Granule exo inh | Myeloid diff MLP | Myeloid diff CP1 | GFP autofluor
O=C1/C(=C/c2ccccc2)CCCc2ccccc21 | -6.8 | -0.4 | 2.4 | i | nt | nt
O=C(O)c1ccc2c(c1)S(=O)(=O)c1cc(N3CCN(c4cnccn4)CC3)ccc1C2=O | -0.3 | 1.8 | 0.4 | i | nt | nt
CCc1ccccc1N=Nc1c(N)[nH]n(-c2ccccc2)c1=O | 3.0 | -0.1 | nt | nt | nt | nt
O=C(Nc1ccc2c(c1)OCO2)c1ccc(Br)c(S(=O)(=O)N2CCCC2)c1 | 6.7 | 5.5 | -1.1 | + | i | 0.0
O=C(NC1CCCCC1)C(c1ccccc1)n1c(=O)c(-c2cc3ccccc3[nH]2)nc2ccccc21 (stereo not given) | -2.7 | -2.3 | 0.9 | i | nt | nt
CC1=Nc2ccc3ccccc3c2C1(C)C | -0.2 | 3.5 | 1.1 | + | i | 0.0
COc1ccccc1/C=C\C(=O)NCC(=O)N/N=C/c1cccc(OC)c1O | -3.0 | -1.3 | 3.8 | i | nt | nt
CCN(CC)CCN(C(=O)c1cc2ccccc2cc1OC)c1nc2ccc(F)cc2s1 | -5.8 | -9.8 | 50.3 | ? | nt | nt
COc1cccc(/C(O)=C/c2nc3ccc(C(=O)NCCc4ccc(Cl)cc4)cc3[nH]c2=O)c1 | 0.4 | -4.3 | 3.3 | + | i | 0.0
CN(C(=O)C(C)(C)C)[C@H]1C[C@H]2c3[nH]c4ccccc4c3CCN2C(=O)[C@H]1CO | 4.6 | 18.1 | -3.2 | i | i | 2.3
O=[N+]([O-])c1cccc(/C=C/c2ccc3cccc(O)c3n2)c1 | -0.5 | -3.1 | -12.2 | i | nt | nt
CCOC(=O)CNC(c1ccccc1)c1cc(Br)ccc1NC(=O)CCN1CCOCC1 (stereo not given) | -15.1 | -26.9 | 46.6 | i | nt | nt
CC1(C)CC(=O)C/C(=N/NC(=O)c2ccc(-c3ccccc3)cc2)C1 | -2.7 | 13.9 | -0.8 | + | i | 5.2*
CCCCCCSc1ccc(-c2nc3cnccn3c2NC2CCCCC2)cc1 | 2.4 | 5.4 | -7.0 | i | i | 18.4*
Cc1nc(-c2ccc(Cl)cc2)sc1C1(C)CC(c2ccc(Cl)cc2)=NO1 (stereo not given) | 1.9 | -1.1 | 7.9 | i | nt | nt
CC(C)CNC(=O)NC1(C(F)(F)F)Oc2ccccc2O1 | -3.8 | 1.7 | -0.7 | i | nt | nt
CN(C(=O)NC1CCCCC1)[C@H]1C[C@H]2c3[nH]c4ccccc4c3CCN2C(=O)[C@H]1CO | -1.4 | -1.8 | -2.2 | i | nt | nt
COc1cc(NC(=O)[C@H]2O[C@@H](n3cnc4c(N)ncnc43)[C@H](O)[C@@H]2O)cc(OC)c1OC | -0.2 | 1.2 | 3.2 | i | nt | nt
Clc1ccc(C=Cc2ccccn2)cc1 | -3.2 | 6.1 | 1.2 | i | nt | nt
O=C(Cn1c(=O)[nH]c2ccsc2c1=O)NC1CCCCC1 | 1.2 | 2.8 | -1.7 | + | i | 0.0
CCN(CC)CCN(C(=O)c1ccc(N2C(=O)CCC2=O)cc1)c1nc2cc3c(cc2s1)OCCO3 | 0.6 | 4.4 | 6.3 | + | i | 0.3
Clc1ccccc1C1Nc2cccc3cccc(c23)N1 | -5.0 | 0.5 | 7.8 | i | nt | nt
COc1ccccc1OCCn1c(=O)oc2ccc(C)cc21 | 9.6 | -8.4 | 2.1 | + | i | 0.0
Cc1ccc(Nc2nnc(SCC(=O)NC3CCS(=O)(=O)C3)s2)c(C)c1 (stereo not given) | 1.9 | 1.4 | 2.7 | i | i | 5.9*
O=C(CN(CC1CCCO1)C(=O)CNS(=O)(=O)c1ccccc1)NCc1ccco1 (stereo not given) | -2.2 | 5.0 | -8.7 | i | nt | nt
SMILES | GC-B act | NPR1 activator | Granule exo inh | Myeloid diff MLP | Myeloid diff CP1 | GFP autofluor
O=C(Nc1nc(-c2ccc(Cl)cc2)cs1)C1=COCCO1 | 5.5 | -0.5 | 4.9 | i | i | 0.0
COc1cccc(NCc2cc3c(C(C)(C)C)nn(-c4ccccc4)c3[nH]c2=O)c1 | 0.8 | 3.0 | 42.3 | + | i | 0.3
COc1ccc(NC(=O)c2cc(C3CCCCN3C(=O)c3ccc(Cl)cc3)on2)c(C)c1 (stereo not given) | 3.1 | -3.7 | 3.3 | i | nt | nt
CC(C)CC(=O)NC(=S)Nc1ccc(CN2CCOCC2)cc1 | 8.1 | -7.4 | 4.7 | i | nt | nt
Cc1ccc(NC(=O)COC(=O)CN2C(=O)NC3(CCCC3)C2=O)cc1F | -0.4 | -1.1 | -7.1 | i | i | 1.2
COC(=O)c1cc(OC)c(OC)cc1NC(=O)C1CCC(=O)N1S(=O)(=O)c1ccc(C)cc1 (stereo not given) | -4.2 | -9.1 | -1.0 | i | nt | nt
COc1ccccc1-c1cc(C(F)(F)F)nc(S(=O)(=O)CCCC(=O)O)n1 | 4.9 | 32.3 | 1.7 | i | nt | nt
COc1ccc(-c2sc(C(=O)c3ccc(Cl)cc3Cl)cc2CC(=O)O)cc1 | -17.5 | 0.6 | 4.2 | + | i | 0.3
CCOC(=O)c1nnc(-c2ccc(C)cc2)nc1Sc1cccc(Cl)c1 | -3.2 | -3.6 | 2.0 | i | nt | nt
CN1CCN(CCCNC(=O)c2ccc(/C=C3\Oc4ccccc4N(Cc4ccccc4F)C3=O)cc2)CC1 | -3.2 | 9.0 | 25.9 | i | nt | nt
CCN(CC)c1ccc(N=C2C(=O)Nc3ccccc32)cc1 | -21.1 | -6.7 | -46.2 | i | i | 3.7*
CCC(c1nnc(SCC(=O)NC23CC4CC(CC(C4)C2)C3)o1)N(C)C (stereo not given) | 6.6 | 0.1 | -3.4 | + | i | 0.2
CCc1cc(C(=O)c2ccccc2OC)c(N)s1 | 1.4 | -2.9 | 7.8 | i | i | 0.5
O=C1C=CN2CCCCC2CC1 (stereo not given) | -0.1 | -1.5 | -1.9 | + | i | 4.8
Cc1ccc(C)c(NC(=O)c2cc(=O)c3ccccc3o2)c1 | -4.2 | 4.8 | -0.7 | i | nt | nt
CC1(C)O[C@@H]2[C@H](O1)[C@@H](COS(=O)(=O)O)O[C@H]2n1cc(Br)c(=O)[nH]c1=O | 7.8 | 2.6 | 10.2 | + | i | 0.0
COc1cccc(OC(C)c2ccnc3nc(/N=C/N(C)C)nn23)c1 (stereo not given) | -5.6 | 0.8 | -1.4 | i | i | 1.0
O=C(NCc1ccc(OC(F)(F)F)cc1)c1cccc2c1C(=O)c1ccc(N3CCCCC3)cc1S2(=O)=O | 1.3 | 2.0 | 11.6 | i | nt | nt
CC1CCCC/C1=N\NC(=S)Nc1cccnc1 (stereo not given) | -0.3 | -4.8 | -0.8 | i | nt | nt
COc1ccc(NC(=O)c2ccc3nccnc3c2)cc1 | 0.8 | -1.3 | -2.1 | i | i | 0.0
Cc1ccc(NC(=O)CN2C(=O)CCSc3ccccc32)cc1C | -0.6 | 2.6 | nt | nt | nt | nt
CCOC(=O)C(=N/O)/C(C)=N/NC(C)=O | 1.3 | 0.0 | -1.2 | i | nt | nt
OC1(Cc2ccccc2)CCN(c2ncnc3sccc23)CC1 | -9.7 | -0.1 | nt | nt | nt | nt
O=[N+]([O-])c1ccc2c(c1)-c1ccccc1C2O (stereo not given) | 2.1 | 5.2 | -2.9 | i | nt | nt

Compound activity (PubChem)
